# Screening results: PubChem BioAssay, National Center for Advancing Translational Sciences (NCATS)
# Compounds with a hit are over-represented: about 7.8% of the library has one in this group of screens.
# HCMV inh – human cytomegalovirus inhibition. HFF cells, HCMV-luciferase reporter, 72 h; hits give low values. activity change, negative = inhibition, % at 57.5 µM. 410,000 tested, 4.5% active; in the data active = activity change below about -60%; inconclusive = no clear call, values can overlap the other calls; inactive = above about -39%
#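 Compounds were evaluated in HFFs infected with an HCMV luciferase reporter virus (MOI 1 PFU/cell). Luciferase in lysates collected 72 h post infection served as the replication measure.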
# HCV inh – blocks hepatitis C virus. Huh7.5.1 HCVcc-Cre infection, luciferase reporter, 44 h. Potency, µM (titrated, usually from 41.8 µM), inactives show at the top dose activity change, negative = inhibition, actives largely listed as inhibitors. 340,000 tested, 3.4% active. AID 651820; active = well fitted inhibition curve with a large enough effect; inconclusive = small, poorly fitted or top-dose-only effect, or another doubt; inactive = no such curve, though single readings can be large or run the other way; also: potency is read from the fitted curve at half-maximal effect
#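 Compounds are dispensed onto cells plated 4 h earlier at 1,000 per well, with HCVcc-Cre virus (about 0.5 moi) added next. Following 44 h of culture, luminescent signal is measured for 15 sec after 15 min with substrate at room temperature.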
# MARV entry inh – inhibitors of Marburg virus binding or cell entry; Marburg virus pseudotyped entry inhibition, cell reporter; Potency, µM (highest dose often 37.8 µM), for the others: at the top dose activity change, negative = inhibition, hits mostly inhibitors; 300,000 tested, 1.8% active; AID 540276; calls by dose curve; tested in HEK293 cells; also: potency is read from the fitted curve at half-maximal effect
# VACV Venus inh – inhibitors of vaccinia virus (Venus reporter) | 330,000 tested, 0.46% active | Vaccinia virus Venus reporter expression, fluorescence | AID 720580 | Potency, µM (top dose mostly 36.5 µM), inactives show at the top dose activity change, negative = inhibition, most hits filed as inhibitors; calls by dose curve; tested in A549 cells; also: potency is read from the fitted curve at half-maximal effect; nearly all actives have a fitted effect of over 30% in size
# Vaccinia mCherry – vaccinia inhibition (mCherry reporter) | Vaccinia virus mCherry reporter infection, fluorescence | Potency, µM (series often up to 36.5 µM), without a hit: at the highest dose activity change, negative = inhibition, actives largely listed as inhibitors | 310,000 tested, 0.63% active | AID 720579; calls by dose curve; tested in A549 cells; also: potency is read from the fitted curve at half-maximal effect; nearly all actives have a fitted effect of over 35% in size
# Lassa entry inh – blocks Lassa virus binding to or entry into cells; Lassa virus pseudotype entry inhibition, cell reporter; Potency, µM (doses to about 37.9 µM), for the others: top-dose activity change, negative = inhibition, hits mostly inhibitors; 300,000 tested, 1.2% active; AID 540256; calls by dose curve; tested in HEK293 cells; also: potency is read from the fitted curve at half-maximal effect; nearly all actives have a fitted effect of over 50% in size
# * = called active by the depositor; i = inactive; ? = inconclusive; / = no result shown; ! = not active in a repeat; [ ] = remark or other dose. % is scaled to controls: 0 for no effect and ±100 for the full control effect.
SMILES,HCMV inh,HCV inh,MARV entry inh,VACV Venus inh,Vaccinia mCherry,Lassa entry inh
CN(C(=O)COC(=O)c1c2c(nc3ccccc13)/C(=C/c1cccc([N+](=O)[O-])c1)CCC2)C1CCS(=O)(=O)C1 (stereo not given),?,1.8µM*,?,-24%,-15%,?
COc1ccc(C(=O)C2CCCN(C(=O)CCc3ccccn3)C2)c(C)c1 (stereo not given),-12,?,/,/,/,/
C[C@@H](C(=O)NCc1c(F)cccc1Cl)N1C(=O)N2CCc3c([nH]c4ccccc34)[C@@]2(C)C1=O,3,11µM*,/,-2%,-2%,/
COc1ccc(C2CC(c3ccc(F)cc3)=NN2c2ccccc2)cc1OC (stereo not given),77,?,3%,-10%,-18%,?
Cc1cc(N2CCOCC2)n2ncc(-c3ccccc3)c2n1,-28,?,?,/,/,2.6µM*
c1ccc2c(c1)nc(Nc1ccc(N3CCCCC3)cc1)c1nncn12,-31,?,/,/,/,/
Cc1ccc(OCC(=O)Nc2ccccc2C(=O)OCc2cc(=O)n3ccsc3n2)cc1C,45,/,/,-22%,-21%,13%[46.1 µM]
CC12CCC(=O)N1C(C(=O)Nc1nc(-c3ccc(F)cc3)cs1)CS2 (stereo not given),-25,-56%,1%[46.1 µM],-9%,i,-13%
O=c1c2ccccc2nc(/C=C/c2cccc([N+](=O)[O-])c2)n1CCO,?,?,?,-18%,-10%,?
C=CCN(C(=O)CCC(=O)O)[C@H]1CC(=O)N(c2ccc(OCCC)cc2)C1=O,/,/,-1%,/,/,/
COc1ccccc1-c1ccnc(-n2ncc(C(=O)N(C)C(C)c3nc(C)cs3)c2C2CC2)n1 (stereo not given),/,/,/,-7%,-12%,/
COC(=O)c1cc2sc(Cl)cc2n1Cc1c(C)cc(C)cc1C,13,/,12%[46.1 µM],-1%,-13%,/
O=C(NCCOC(=O)c1cccs1)c1cccnc1,-4,19%,1%,1%,/,13%
CCOC(=O)c1scc(-c2ccc(C)cc2)c1S(=O)(=O)Nc1cccc(CC)c1,-12,/,/,-6%,-23%,1%[46.1 µM]
CCC[C@@H](/C=C/C(=O)OCC)NC(=O)C(F)(F)F,-5,/,/,/,/,/
Cc1ccc(C(CC(=O)Nc2ccc(F)c(Cl)c2)N2Cc3ccccc3C2=O)cc1 (stereo not given),-104*,/,/,-4%,2%,4%[46.1 µM]
COC(=O)C1=C(c2cccc(C#N)c2)C[C@@H]2CC[C@H]1N2C(=O)NCc1cc(C)oc1C(F)(F)F,-71*,?,/,-29%,-29%,/
CN(C)CC[C@H](c1ccc(Br)cc1)c1ccccn1,/,/,8.9µM*!,/,/,/
COc1ccccc1CC(=O)N1CCCC1,-7,20%,19%,5%,-13%,6%
NS(=O)(=O)c1ccc(N/N=C/c2cn(-c3ccccc3)nc2-c2ccccc2)c([N+](=O)[O-])c1,-81*,10µM*,/,/,/,/
CCCNC(=S)Nc1ccccc1,-65*,9%,/,-10%,i,/
COC(=O)CC1Oc2ccc(F)cc2-n2cc(-c3ccc(Cl)cc3)nc21 (stereo not given),-29,/,-7%[46.1 µM],-13%,i,-2%[46.1 µM]
Fc1cccc(NC(=S)NCCc2ccccc2)c1,-79*,-20%,?,-11%,-6%,?
CCOc1cccc(C(=O)Nc2cccc(-c3nnc(-c4ccc(C)cc4)o3)c2)c1,-70*,?,?,-6%,-12%,0%
Cc1sc2ncn(CC(=O)N3CCN(c4ccccc4)CC3)c(=O)c2c1S(=O)(=O)N1CCN(c2ncccn2)CC1,9,/,14%[46.1 µM],-11%,-11%,-3%[46.1 µM]
SMILES,HCMV inh,HCV inh,MARV entry inh,VACV Venus inh,Vaccinia mCherry,Lassa entry inh
Cc1cc(NC(=O)c2cnn3c(C(F)(F)F)cc(-c4ccccc4)nc23)no1,-37,7.1µM*,?,-4%,-10%,-14%
CCn1c(=O)c(C(=O)NNC(=O)c2ccccc2F)c(O)c2ccccc21,?,?,?,-12%,?,?
CCOc1ccc(/C=N/n2c(C3CCCCC3)n[nH]c2=S)cc1,-81*,11µM*,/,/,/,/
COc1ccccc1C(C[N+](=O)[O-])c1c(N)n(C)c(=O)n(C)c1=O (stereo not given),-97*,11µM*,/,/,/,/
Cc1[nH]c2ccccc2c1SCc1nnc(SCc2ccc(Cl)cc2)n1C,-12,11µM*,?,-24%,?,?
COc1ccc(NS(=O)(=O)c2cccc(C(=O)NNC(=O)c3cc(C)oc3C)c2)cc1,-101*,-7%,-16%,-12%,-13%,-13%
Cc1nc(NCc2ccc3nsnc3c2)sc1-c1ccn(C)n1,/,/,/,-17%,-21%,/
COc1ccc([N+](=O)[O-])cc1NC(c1nnc(-c2ccccc2)o1)c1ccccc1F (stereo not given),3,/,/,-7%,-16%,-3%[46.1 µM]
CC1C(=O)C(C)(C)C(=O)OC1c1ccc([N+](=O)[O-])cc1 (stereo not given),-104*,9%,/,/,/,/
CCC(CC)C(=O)NCc1nc2cccnc2n1Cc1ccc(F)cc1,?,/,/,-13%,-15%,1%[46.1 µM]
Cc1cccc(-c2nc(C)c(CCNC(=O)c3cccs3)s2)c1,47,/,/,-2%,7%,?
CCOc1cccc(C(=O)Nc2nnc(-c3ccco3)s2)c1,55,1%,4µM*,-7%,/,?
O=C(Cn1ccn(-c2ccc(F)c(F)c2)c(=O)c1=O)Nc1ccccc1F,-6,/,/,-1%,-8%,9%[46.1 µM]
COc1ccc(S(=O)(=O)N2CCCCCC2)cc1NC(=O)CCCOc1ccccc1,-31,13µM*,/,/,/,/
COc1ccc2[nH]c3c(c2c1)CCN1C(=O)N([C@@H](C)C(=O)NCc2c(F)cccc2Cl)C(=O)[C@]31C,3,?,/,-6%,-2%,/
COc1ccccc1CN1CCOc2ccc(C(C)(O)CN(C)C)cc2C1 (stereo not given),/,/,/,-13%,-3%,/
COC(=O)CC1C(C)(C)C(OC(C)=O)[C@@]2(O)C=C3C4CC(=O)OC(c5ccoc5)[C@]4(C)CCC3[C@@]1(C)C2=O (stereo not given in full),/,/,/,-4%,-11%,/
CC(=O)c1ccc(NC(=O)c2nc(-c3ccccc3)n(-c3ccc(Cl)cc3)n2)cc1,7,/,12%[46.1 µM],-9%,i,-9%[46.1 µM]
CCSc1nnc2n(-c3ccc(OC)cc3)c(=O)c3c4c(sc3n12)CCCC4,-85*,-4%,12%,-5%,-19%,0%
COc1cccc(CNC(=O)C(=O)NCC(c2ccco2)S(=O)(=O)c2cccs2)c1 (stereo not given),2,/,/,-10%,-18%,-24%[46.1 µM]
